Bioassay records (PubChem BioAssay)
Sm TGR block – S. mansoni TGR enzyme inhibition; Q962Y6; purified TGR, DTNB reduction, TNB absorbance 405 nm; Potency, µM (top dose mostly 114 µM), hits mostly inhibitors; 3% of 360,000 active; AID 485364; further: nearly all actives have a fitted effect of over 60% in size
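First, TGR (20 nM dispensed) and NADPH were mixed with compound. Second, a 15 min room-temperature incubation followed. Third, further NADPH and then DTNB were added to start the reaction. Finally, TNB absorbance was monitored kinetically.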
AmpC inh no detg – AmpC beta-lactamase inhibition without detergent | P00811 | AmpC nitrocefin hydrolysis, absorbance 480 nm, 0.0001% Triton | Potency, µM (titrated, usually from 57.1 µM), actives largely listed as inhibitors | 0.52% of 330,000 active | AID 485341; further: nearly all actives have a fitted effect of over 20% in size
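20 mM phosphate pH 7.0 + 0.01% (detergent screen) or 0.0001% Triton X-100; 5.3 nM AmpC reagent; cpd preinc 15 min RT; nitrocefin (800 uM stock) to start; A480 q20 s × 4 min; Activity was normalised to no-enzyme and no-compound control wells.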
RE007 growth inh – less growth of the S. pombe RE007 Vpr strain | S. pombe RE007 Vpr strain, BacTiter-Glo ATP luminescence, 24 h | Potency, µM (top dose mostly 92.2 µM), usual class: inhibitors | 0.21% of 360,000 active | AID 651644; active means well fitted falling curve with a large enough effect; inconclusive means small, poorly fitted or top-dose-only effect; inactive means no such curve, though single readings can be large or run the other way; further: nearly all actives have a fitted effect of over 50% in size
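Fission yeast RE007 carrying one integrated HIV-1 vpr copy, seeded at OD 0.01 in PMG+AL medium with 23 nL pinned compound. Grown 24 h at 30 degrees; viability read by BacTiter-Glo luminescence after 5 min.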
Giardia FBPA inh – Giardia lamblia aldolase inhibition; Potency, µM (series often up to 59.6 µM), most hits filed as inhibitors; A8B2U2; purified Giardia FBPA; 0.71% of 290,000 active; AID 2451; further: nearly all actives have a fitted effect of over 55% in size
Target sequence (A8B2U2 whole entry, looked up): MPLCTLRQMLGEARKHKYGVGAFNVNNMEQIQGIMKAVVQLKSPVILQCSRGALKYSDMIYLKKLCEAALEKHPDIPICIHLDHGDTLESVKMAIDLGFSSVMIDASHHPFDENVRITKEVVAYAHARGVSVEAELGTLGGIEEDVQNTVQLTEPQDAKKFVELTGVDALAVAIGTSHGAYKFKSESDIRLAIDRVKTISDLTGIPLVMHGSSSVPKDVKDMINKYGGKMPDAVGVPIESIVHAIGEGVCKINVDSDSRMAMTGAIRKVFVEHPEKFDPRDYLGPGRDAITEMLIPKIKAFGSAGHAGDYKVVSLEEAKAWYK
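Giardia FBPA (40 nM reagent) was preincubated 10 min at RT with compound (up to 57.5 uM final), then substrate plus GAPDH/TPI/NAD/arsenate coupling system with diaphorase/resazurin was added; resorufin fluorescence (525/598 nm) was read after 20 min.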
AmpC inh detg – inhibitors of E. coli AmpC beta-lactamase with detergent; P00811; AmpC hydrolysis of nitrocefin, absorbance 480 nm, 0.01% Triton; Potency, µM (top dose mostly 114 µM), most hits filed as inhibitors; 0.041% of 370,000 active; AID 485294; further: nearly all actives have a fitted effect of over 25% in size
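AmpC (5.3 nM in the dispensed reagent) in 20 mM phosphate pH 7.0 with 0.01% (detergent screen) or 0.0001% Triton X-100 was preincubated with compounds for 15 min at room temperature. Nitrocefin was then added from an 800 uM solution, and hydrolysis was followed at 480 nm.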
Numbers stand for hits; [ ] = dose if it differs, or a comment. Compounds with a hit are over-represented: about 3.4% of the library has one in this group of screens. Unless noted, the call rests on the fitted dose curve; in most records, active means well fitted curve in the direction sought with a large enough effect; inconclusive means small, poorly fitted or top-dose-only effect, or another doubt; inactive means no such curve, though single readings can be large; an effect the other way counts as inactive or inconclusive.

Results for O=C(OCCCOc1ccc(F)cc1)c1ccc(O)cc1O ?
Sm TGR block: inactive; AmpC inh no detg: 3.2µM; RE007 growth inh: inactive; AmpC inh detg: inactive

Results for Cc1cc(OC(=O)c2ccc(Cl)cc2Cl)nc(C)n1 ?
Sm TGR block: 56.2µM; AmpC inh no detg: inactive; RE007 growth inh: inactive[3.69 µM]; Giardia FBPA inh: inactive; AmpC inh detg: inactive

Results for [O-]/C(=C(\C(=S)NCc1ccco1)[n+]1ccccc1)c1ccccc1Br ?
Sm TGR block: 25µM; AmpC inh no detg: inactive; RE007 growth inh: inactive; Giardia FBPA inh: inactive; AmpC inh detg: inactive

Results for CCOC(=O)C1CCCN(CC(=O)Nc2c(F)c(F)c(F)c(F)c2F)C1 (centres undefined) ?
Sm TGR block: inactive; AmpC inh no detg: inactive; RE007 growth inh: inactive; Giardia FBPA inh: inactive; AmpC inh detg: inactive

What do the screens show for `CC(=O)c1ccc(N2CCN(C(=O)CN3C(=O)NC4(CCCCC4)C3=O)CC2)c(F)c1`?
Sm TGR block: inactive; AmpC inh no detg: inactive; RE007 growth inh: inactive; AmpC inh detg: inactive

Results for CCNC(=O)C1Cc2cc(S(=O)(=O)N3CCCC3)ccc2N1C(C)=O (centres undefined) ?
Sm TGR block: inactive; AmpC inh no detg: inactive; RE007 growth inh: inactive; Giardia FBPA inh: inactive; AmpC inh detg: inactive

How did CC1=C[C@@H]2c3cccc4[nH]cc(c34)C[C@H]2N(C)C1 do in these assays?
Sm TGR block: 2.2µM; AmpC inh no detg: inactive; RE007 growth inh: inactive; Giardia FBPA inh: inactive; AmpC inh detg: inconclusive

How did CCOC(=O)N1CCN(S(=O)(=O)c2ccc(C(=O)Nc3nc4ccc(F)cc4s3)cc2)CC1 do in these assays?
Sm TGR block: inactive; AmpC inh no detg: inactive; RE007 growth inh: inactive; Giardia FBPA inh: inactive; AmpC inh detg: inactive

What do the screens show for `O=C(NCC(c1ccco1)S(=O)(=O)c1ccc(Cl)cc1)c1ccccc1F` (centres undefined)?
Sm TGR block: 2.5µM; AmpC inh detg: inactive

What do the screens show for `O=C(CSc1ccccn1)Nc1nc2ccccc2s1`?
Sm TGR block: inactive; AmpC inh no detg: inactive; RE007 growth inh: inactive; Giardia FBPA inh: inactive; AmpC inh detg: inactive

How did Cc1ccc(S(=O)(=O)Cc2ccc(C(=O)NC3CCCCCC3)o2)cc1 do in these assays?
Sm TGR block: inactive; AmpC inh no detg: inactive; RE007 growth inh: inactive; AmpC inh detg: inactive

Results for C=CCOc1ccccc1CN1CCC(n2nccc2NC(=O)C2CC2)CC1 ?
Sm TGR block: inactive; AmpC inh no detg: inactive; RE007 growth inh: inactive; Giardia FBPA inh: inconclusive; AmpC inh detg: inactive

How did Oc1ccc(C(c2nnnn2C2CCCC2)N2CCc3ccccc3C2)cc1 (centres undefined) do in these assays?
Sm TGR block: 3.2µM; AmpC inh no detg: inactive; RE007 growth inh: inactive; Giardia FBPA inh: inactive; AmpC inh detg: inactive

What do the screens show for `CCN(C(=O)c1cc(S(=O)(=O)N2CCOCC2)cn1C)c1ccc(OC)cc1`?
Sm TGR block: inactive; AmpC inh detg: inactive

What do the screens show for `Cc1cc(C)n2nc(CNS(=O)(=O)c3cccc(Cl)c3)nc2n1`?
Sm TGR block: inactive; AmpC inh detg: inactive

How did Cc1cccc2nnc(-c3ccccc3)n12 do in these assays?
RE007 growth inh: inactive

Results for COc1cccc(N2CCN(C(=O)c3ccc(-c4ccccc4)cc3)CC2)c1 ?
Sm TGR block: inactive; AmpC inh no detg: inactive; RE007 growth inh: inactive; AmpC inh detg: inactive

Results for O=C(CCS(=O)(=O)c1ccccc1)N(CCCN1CCOCC1)c1nc2ccc(F)cc2s1 ?
Sm TGR block: 13µM; AmpC inh no detg: inactive; RE007 growth inh: inactive; AmpC inh detg: inactive

What do the screens show for `CCC(C)N1CCN(C(=O)C2CCN(S(=O)(=O)c3c(C)noc3/C=C/c3ccco3)CC2)CC1` (centres undefined)?
Sm TGR block: 45µM; AmpC inh no detg: inactive; RE007 growth inh: inactive; Giardia FBPA inh: inactive; AmpC inh detg: inactive
